From ChEMBL document CHEMBL3988442, “University of Dundee, Small-Polar-MMV Screening Library” (2021)
For some assays here: Entries with a potency or affinity are not part of this list.

What was measured:
Set-up in all cases: scale not given: direction of the effect not stated beside the values
[1] = molecular target: Protein translocase subunit SecA (Escherichia coli (strain K12)) (UniProt P10408); assay: Assay to Identify E. coli SecA ATPase Inhibitors; type: functional; details: 30 µM
[2] = molecular target: T1, Ubiquitin-activating enzyme e1, putative (Leishmania donovani (strain BPK282A1)) (UniProt E9BSI1); assay: Leishmania donovani Ubiquitin Activating Enzyme (LdE1); type: functional; details: 30 µM
T1 sequence (whole entry): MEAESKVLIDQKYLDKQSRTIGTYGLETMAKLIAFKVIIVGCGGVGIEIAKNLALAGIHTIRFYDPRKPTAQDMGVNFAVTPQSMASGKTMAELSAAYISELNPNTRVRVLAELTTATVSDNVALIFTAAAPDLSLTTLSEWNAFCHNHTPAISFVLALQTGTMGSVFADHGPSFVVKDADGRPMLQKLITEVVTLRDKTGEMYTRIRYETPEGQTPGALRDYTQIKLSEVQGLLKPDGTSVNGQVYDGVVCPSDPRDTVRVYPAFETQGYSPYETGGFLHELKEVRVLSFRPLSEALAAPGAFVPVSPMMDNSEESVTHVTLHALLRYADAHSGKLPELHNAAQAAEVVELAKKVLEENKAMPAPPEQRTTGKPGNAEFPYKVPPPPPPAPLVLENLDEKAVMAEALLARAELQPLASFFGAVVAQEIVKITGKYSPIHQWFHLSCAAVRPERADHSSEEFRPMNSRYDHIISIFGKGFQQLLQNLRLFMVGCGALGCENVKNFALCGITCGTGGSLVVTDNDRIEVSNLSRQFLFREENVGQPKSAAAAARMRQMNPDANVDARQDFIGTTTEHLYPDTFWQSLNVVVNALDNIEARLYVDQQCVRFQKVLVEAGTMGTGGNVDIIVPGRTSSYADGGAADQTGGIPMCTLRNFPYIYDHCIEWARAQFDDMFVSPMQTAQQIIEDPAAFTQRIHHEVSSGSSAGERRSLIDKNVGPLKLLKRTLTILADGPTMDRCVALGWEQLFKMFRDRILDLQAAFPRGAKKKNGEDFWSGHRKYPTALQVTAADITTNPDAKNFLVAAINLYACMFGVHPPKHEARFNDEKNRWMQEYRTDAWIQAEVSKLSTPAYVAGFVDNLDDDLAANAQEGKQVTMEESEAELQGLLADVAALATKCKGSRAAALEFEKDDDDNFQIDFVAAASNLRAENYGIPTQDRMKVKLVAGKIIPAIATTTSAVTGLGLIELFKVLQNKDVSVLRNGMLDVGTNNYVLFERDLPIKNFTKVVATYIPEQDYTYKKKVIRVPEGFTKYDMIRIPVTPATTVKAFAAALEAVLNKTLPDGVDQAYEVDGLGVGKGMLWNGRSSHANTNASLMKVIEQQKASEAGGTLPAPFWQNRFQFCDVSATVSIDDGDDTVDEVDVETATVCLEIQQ

[3] = molecular target: AMP-activated protein kinase, AMPK (Homo sapiens) (UniProt P54646+O43741+P54619+Q9UGJ0+Q9Y478+Q13131+Q9UGI9); assay: AMP-dependent Kinase enzyme assay. An in vitro enzyme assay that detects ADP turnover that is directly proportional to AMPK activity. This uses naive AMPK that is activated during the assay with MK-8722; type: functional; details: 30 µM
[4] = molecular target: Sialic acid-binding Ig-like lectin 9 (Homo sapiens) (UniProt Q9Y336); assay: Hs-Siglec9 ALPHAscreen SOP 20170721; details: 10 µM
Trypanosoma cruzi = assay: Trypanosoma cruzi phosphomannomutase and mannose-1-phosphate guanylyltransferase assay; type: functional; details: 10 µM
[5] = molecular target: T2, Arginase-2, mitochondrial (Homo sapiens) (UniProt P78540); assay: in vitro enzyme assay to detect the production of urea directly proportional to the activity of Arginase II; type: functional; details: 33.3 µM; also: in the data most compounds retested in dose-response had high values
T2 sequence (whole entry): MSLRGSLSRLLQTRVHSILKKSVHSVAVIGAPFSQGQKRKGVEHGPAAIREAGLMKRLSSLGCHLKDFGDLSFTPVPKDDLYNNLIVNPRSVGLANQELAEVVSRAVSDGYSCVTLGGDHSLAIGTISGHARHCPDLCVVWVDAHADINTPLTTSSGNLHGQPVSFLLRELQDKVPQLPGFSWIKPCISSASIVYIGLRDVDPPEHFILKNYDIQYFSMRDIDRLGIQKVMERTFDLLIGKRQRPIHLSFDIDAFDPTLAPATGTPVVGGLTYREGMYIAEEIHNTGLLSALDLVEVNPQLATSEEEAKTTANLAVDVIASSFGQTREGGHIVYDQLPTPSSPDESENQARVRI

[6] = molecular target: T3, Proteasome subunit beta (Trypanosoma cruzi) (UniProt O96673); assay: Trypanosoma cruzi proteasome chymotrypsin-like activity (TcProtChymo) assay.; also: in the data most compounds retested in dose-response had high values; type: functional; details: 9.37 µM
T3 sequence (whole entry): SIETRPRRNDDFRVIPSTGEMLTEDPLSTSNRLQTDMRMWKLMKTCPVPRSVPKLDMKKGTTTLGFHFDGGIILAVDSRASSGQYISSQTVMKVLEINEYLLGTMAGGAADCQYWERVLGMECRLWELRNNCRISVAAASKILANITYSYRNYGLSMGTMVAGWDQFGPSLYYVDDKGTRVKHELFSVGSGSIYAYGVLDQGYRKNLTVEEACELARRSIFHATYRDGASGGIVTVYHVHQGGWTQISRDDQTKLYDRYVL

Homo sapiens = species: Homo sapiens; assay: To identify inhibition of the IFN signalling (Jak-Stat) pathway via expression of an eGFP reporter gene under the control of an IFN-stimulated response element (ISRE) containing MxA promoter.; type: functional; details: 30 µM
[7] = molecular target: T4, Tyrosyl-tRNA synthetase, putative (Trypanosoma cruzi (strain CL Brener)) (UniProt Q4DSP6); assay: Trypanosoma cruzi tyrosyl tRNA synthetase (TcYRS) _High Tyrosine SOP; type: functional; details: 30 µM; also: in the data most compounds retested in dose-response had high values
T4 sequence (whole entry): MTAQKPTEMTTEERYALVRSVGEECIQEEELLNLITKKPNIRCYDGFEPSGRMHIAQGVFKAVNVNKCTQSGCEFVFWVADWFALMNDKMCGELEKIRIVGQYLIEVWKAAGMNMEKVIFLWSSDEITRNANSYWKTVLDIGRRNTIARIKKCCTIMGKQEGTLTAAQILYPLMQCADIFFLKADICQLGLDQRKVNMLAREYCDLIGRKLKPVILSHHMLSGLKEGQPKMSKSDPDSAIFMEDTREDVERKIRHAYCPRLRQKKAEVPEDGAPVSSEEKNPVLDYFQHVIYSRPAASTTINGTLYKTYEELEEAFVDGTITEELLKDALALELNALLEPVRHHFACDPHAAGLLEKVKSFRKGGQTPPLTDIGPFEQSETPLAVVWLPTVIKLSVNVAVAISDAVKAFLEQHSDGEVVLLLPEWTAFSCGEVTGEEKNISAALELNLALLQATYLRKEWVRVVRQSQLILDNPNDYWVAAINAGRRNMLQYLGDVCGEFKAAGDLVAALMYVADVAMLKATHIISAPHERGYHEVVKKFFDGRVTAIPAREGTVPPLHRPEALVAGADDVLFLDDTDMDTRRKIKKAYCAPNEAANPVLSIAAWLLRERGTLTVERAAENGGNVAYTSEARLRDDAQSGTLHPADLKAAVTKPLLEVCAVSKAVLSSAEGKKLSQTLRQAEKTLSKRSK

[8] = molecular target: T4, Tyrosyl-tRNA synthetase, putative (Trypanosoma cruzi (strain CL Brener)); assay: Trypanosoma cruzi tyrosyl tRNA synthetase (TcYRS) SOP; type: functional; details: 30 µM
[9] = molecular target: Chromo domain-containing protein 1 (Saccharomyces cerevisiae (strain ATCC 204508 / S288c) (Baker's yeast)) (UniProt P32657); assay: ScCHD-1 Enzyme Inhibition Assay; type: functional; details: 30 µM; also: in the data most compounds retested in dose-response had high values
Sequence of Chromo domain-containing protein 1 (Saccharomyces cerevisiae (strain ATCC 204508 / S288c) (Baker's yeast)) (P32657 whole entry, the tested form may be a part): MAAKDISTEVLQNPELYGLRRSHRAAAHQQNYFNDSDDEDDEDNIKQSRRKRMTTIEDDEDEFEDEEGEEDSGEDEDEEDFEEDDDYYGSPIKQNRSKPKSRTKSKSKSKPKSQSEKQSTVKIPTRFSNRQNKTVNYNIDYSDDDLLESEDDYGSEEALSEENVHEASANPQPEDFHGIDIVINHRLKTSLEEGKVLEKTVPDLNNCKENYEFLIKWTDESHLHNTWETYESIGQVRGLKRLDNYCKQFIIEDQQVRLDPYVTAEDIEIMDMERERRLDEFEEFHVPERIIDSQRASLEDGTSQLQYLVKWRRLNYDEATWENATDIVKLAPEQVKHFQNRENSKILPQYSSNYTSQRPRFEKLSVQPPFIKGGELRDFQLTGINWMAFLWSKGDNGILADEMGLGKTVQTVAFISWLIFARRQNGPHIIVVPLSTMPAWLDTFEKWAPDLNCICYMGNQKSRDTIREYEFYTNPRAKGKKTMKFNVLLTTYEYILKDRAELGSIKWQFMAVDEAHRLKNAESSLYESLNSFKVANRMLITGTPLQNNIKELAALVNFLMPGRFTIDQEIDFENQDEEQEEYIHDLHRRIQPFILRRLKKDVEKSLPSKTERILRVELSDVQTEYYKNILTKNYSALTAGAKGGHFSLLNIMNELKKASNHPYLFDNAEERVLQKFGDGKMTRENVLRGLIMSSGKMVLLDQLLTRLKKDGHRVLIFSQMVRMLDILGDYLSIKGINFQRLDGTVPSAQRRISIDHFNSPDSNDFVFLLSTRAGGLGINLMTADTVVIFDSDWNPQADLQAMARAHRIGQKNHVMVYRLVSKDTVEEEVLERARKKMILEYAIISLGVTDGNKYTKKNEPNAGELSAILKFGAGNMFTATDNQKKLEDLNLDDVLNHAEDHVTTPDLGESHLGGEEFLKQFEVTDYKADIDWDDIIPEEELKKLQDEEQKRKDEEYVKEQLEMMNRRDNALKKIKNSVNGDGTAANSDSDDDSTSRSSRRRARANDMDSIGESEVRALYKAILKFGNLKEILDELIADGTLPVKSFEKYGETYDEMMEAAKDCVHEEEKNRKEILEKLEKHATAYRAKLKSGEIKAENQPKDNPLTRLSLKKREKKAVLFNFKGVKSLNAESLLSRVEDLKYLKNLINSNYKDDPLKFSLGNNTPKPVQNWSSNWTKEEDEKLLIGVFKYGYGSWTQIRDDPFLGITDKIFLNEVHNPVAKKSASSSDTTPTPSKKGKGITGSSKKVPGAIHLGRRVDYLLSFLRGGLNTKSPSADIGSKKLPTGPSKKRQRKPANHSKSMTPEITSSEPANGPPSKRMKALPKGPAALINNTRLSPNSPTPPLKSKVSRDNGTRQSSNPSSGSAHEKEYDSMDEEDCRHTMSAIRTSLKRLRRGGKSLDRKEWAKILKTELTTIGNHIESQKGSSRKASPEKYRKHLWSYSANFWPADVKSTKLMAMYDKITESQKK

Sequence of Protein translocase subunit SecA (Escherichia coli (strain K12)) (P10408 whole entry): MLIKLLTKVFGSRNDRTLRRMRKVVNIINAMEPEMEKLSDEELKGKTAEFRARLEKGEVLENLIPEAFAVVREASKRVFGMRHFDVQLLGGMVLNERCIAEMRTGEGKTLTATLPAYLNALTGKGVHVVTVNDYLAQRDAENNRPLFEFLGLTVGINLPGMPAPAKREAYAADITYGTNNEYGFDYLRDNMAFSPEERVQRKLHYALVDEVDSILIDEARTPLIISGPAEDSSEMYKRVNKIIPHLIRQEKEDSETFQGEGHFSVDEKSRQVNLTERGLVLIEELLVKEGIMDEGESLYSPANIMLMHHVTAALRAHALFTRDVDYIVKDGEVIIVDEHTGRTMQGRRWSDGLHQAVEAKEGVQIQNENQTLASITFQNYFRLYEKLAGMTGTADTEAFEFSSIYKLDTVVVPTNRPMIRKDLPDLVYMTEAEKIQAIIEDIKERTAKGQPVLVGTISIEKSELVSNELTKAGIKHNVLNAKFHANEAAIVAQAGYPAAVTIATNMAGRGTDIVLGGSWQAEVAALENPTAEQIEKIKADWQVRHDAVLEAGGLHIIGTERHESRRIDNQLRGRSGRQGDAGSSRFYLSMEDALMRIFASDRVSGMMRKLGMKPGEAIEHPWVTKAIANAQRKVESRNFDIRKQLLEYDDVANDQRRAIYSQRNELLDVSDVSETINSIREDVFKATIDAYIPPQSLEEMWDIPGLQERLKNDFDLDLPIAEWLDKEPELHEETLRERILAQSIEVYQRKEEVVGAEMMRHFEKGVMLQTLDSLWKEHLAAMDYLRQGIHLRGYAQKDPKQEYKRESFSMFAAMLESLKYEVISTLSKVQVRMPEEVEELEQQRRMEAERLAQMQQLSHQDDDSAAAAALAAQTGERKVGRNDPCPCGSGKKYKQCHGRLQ
Sequence of Sialic acid-binding Ig-like lectin 9 (Homo sapiens) (Q9Y336 whole entry): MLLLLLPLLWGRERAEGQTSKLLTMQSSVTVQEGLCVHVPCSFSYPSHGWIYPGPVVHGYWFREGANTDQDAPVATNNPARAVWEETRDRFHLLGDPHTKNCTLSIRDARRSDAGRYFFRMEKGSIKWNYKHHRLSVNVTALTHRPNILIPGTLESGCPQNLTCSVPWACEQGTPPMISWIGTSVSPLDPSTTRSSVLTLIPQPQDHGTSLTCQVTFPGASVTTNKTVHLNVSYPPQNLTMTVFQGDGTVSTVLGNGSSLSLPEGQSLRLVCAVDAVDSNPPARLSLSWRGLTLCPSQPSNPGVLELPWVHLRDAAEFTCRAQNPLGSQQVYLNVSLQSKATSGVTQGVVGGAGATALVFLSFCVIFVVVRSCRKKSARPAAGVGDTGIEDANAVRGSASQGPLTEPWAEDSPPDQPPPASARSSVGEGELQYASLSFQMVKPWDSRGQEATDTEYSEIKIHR

SMILES | Percent Effect [1] | Percent Effect [2] | Percent Effect [3] | Percent Effect [4] | Percent Effect (Trypanosoma cruzi) | Percent Effect [5] | Percent Effect [6] | Percent Effect (Homo sapiens) | Percent Effect [7] | Percent Effect [8] | Percent Effect [9]
CCc1nc(CN2CCN(c3ncnc4cc(F)ccc34)CC2)no1 | -8.93% | 0% | -0.509% | 2.81% | -3.44% | 0% | 9.65% | 75.3% | -3.23% | -6.17% | 1.03%
Cc1csc(N2CCN(C(=O)CCn3cncn3)CC2)n1 | -2.99% | 17.7% | -7.64% | 11.1% | 0.472% | 4.18% | 6.31% | -0.236% | 8.37% | 21.5% | -6.07%
O=C(Nc1ccccc1OC(F)F)C1=NN(c2ccccc2)C(=O)CN1 | -1.64% | 10.1% | -3.73% | -7.92% | -3.87% | 3.04% | 8.11% | 8.86% | -0.493% | 11.4% | -4.54%
CC[C@@H](CO)NC(=O)c1coc(COc2ccc(OC)cc2)n1 | -3.54% | 10.8% | -5.65% | -1.14% | -2.05% | -0.744% | 5.58% | -2.06% | 6.45% | 18.5% | -1.77%
CCOC(=O)C1CCN(C(=O)Cn2ccc3cc(Br)ccc32)CC1 | -3.71% | 14.7% | -7.58% | -2.58% | 6.29% | -0.88% | 9.43% | 4.34% | 1.06% | 10.3% | -13.5%
CC(C)n1c(C2CCCN(Cc3ccnn3C)C2)nc2ccccc21 (configuration not stated) | -5.27% | 5.33% | 6.84% | 4.6% | 6.5% | -1.63% | 6.78% | 18.1% | 2.13% | 14.1% | -3.27%
CCc1nc(CN2CCCC(N(C)Cc3cnn(C)c3)C2)no1 (configuration not stated) | -1.5% | 8.22% | -0.902% | 3.69% | 2.74% | 5.91% | 9.23% | -2.09% | 1.07% | 2.5% | -3.19%
CCCC1(CO)CCCN(c2ncccc2F)C1 (configuration not stated) | -0.789% | 5.41% | -4.77% | 3.77% | -1.16% | -2.38% | 14.8% | 10.4% | 5.82% | 12.2% | -3.22%
CC(C)OCc1ncn2c1CN(Cc1ccc(F)cc1)CCC2 | -4.79% | 8.11% | 2.07% | 2.94% | -4.79% | -6.05% | 22% | -10.1% | 3.24% | 12.8% | -0.808%
CC(C)(C)NC(=O)C1CSCN1S(=O)(=O)c1cccc(F)c1 (configuration not stated) | 1.74% | 8.22% | -2.49% | -2.56% | -8.81% | 0.909% | 20.2% | 12.2% | 3.23% | 10% | -1.73%
NC(=O)N1CCC2(CCN(Cc3cccc(F)c3)CC2)CC1 | -2.86% | 5.2% | -0.226% | 14.9% | 1.67% | -9.65% | 14.3% | 5.51% | 5.38% | 11.1% | -1.58%
COc1cc(CNC2CCc3nc(C(C)C)nn3C2)cc2c1OCO2 (configuration not stated) | -3.28% | 2.63% | -0.342% | 1.45% | -0.28% | 3.24% | -0.592% | -4.24% | 1.48% | -6.17% | -3.88%
O=C(c1cnccn1)N1CCOCC2(CCN(C3CCOCC3)C2)C1 (configuration not stated) | -3.59% | 25.3% | -6.88% | -0.346% | 3.54% | -0.528% | 19.4% | -1.42% | 8.47% | 15.4% | -9.96%
Cc1cc(S(=O)(=O)N2CCCc3ccc(F)cc32)sc1C(=O)O | -6.14% | 0% | 3.45% | 0.802% | -1.85% | 4.69% | 1.74% | 12.6% | -23.5% | -33.3% | -2.04%
Cc1ccc(C(=O)N2CCC3(CCN(C(=O)c4cccnc4)C3)CC2)o1 | -2.08% | 13.5% | 6.42% | -12.6% | -3.62% | 14.3% | 13.8% | -16.6% | 1.08% | 5.13% | -2.81%
CCN(CCC(F)(F)F)C(=O)Nc1cccc(N2CCOCC2)c1 | -2.27% | 5.41% | -8.53% | 14.9% | 2.12% | -2.38% | 5.52% | 16.4% | 2.65% | 7.32% | -3.36%
COc1ccccc1CCNC(=O)CN1CCCC1c1noc(C)n1 (configuration not stated) | -1.65% | 2.63% | 3.18% | 11.8% | -1.69% | 1.53% | 12.9% | 5.32% | 4.41% | 17.1% | -5.97%
Cc1ccc(NC2CCN(C(=O)CN(C)C3CC3)CC2)nn1 | -4.6% | -6.33% | -0.261% | 16.3% | -3.79% | 0.645% | 6.69% | -12.3% | 4.17% | 7.59% | -6.68%
NC(=O)c1ccc(N2CCCCC2)c(NC(=O)c2cncc(Br)c2)c1 | -3.53% | 5.2% | 10.4% | 12.7% | 2.06% | -78.6% | 12.5% | 35.7% | 3.23% | 11.1% | -2.92%
CCCNC(=O)c1sc(Nc2ccc(Cl)cn2)nc1C | -0.647% | 17.3% | -1.88% | -4.2% | 4.13% | -0.88% | 13.5% | -1.08% | 7.41% | 7.69% | -6.09%
COc1ncccc1NC(=O)NCC(O)c1ccc(F)cc1F (configuration not stated) | -1.59% | -6.33% | 2.46% | 1.59% | -3.79% | 5.38% | 20.6% | 15.3% | 2.08% | 5.06% | -13.8%
COc1ccccc1CN1C(=O)O[C@@H]2CN(c3nccs3)C[C@@H]21 | -8.53% | 0% | 2% | 2.51% | -5.75% | -3.12% | 11.2% | 15.3% | 2.73% | 3.7% | -3.84%
